Source: PMC4336329 (PLoS ONE, 2015)
The whole screen tested about 310,000 compounds, of which about 14,000 (4.5%) showed an effect of 50% or more. Effects have a minus sign here. The sample as a whole holds a higher share of strong results than the screen did.

molecular target: human ether-à-go-go-related gene (hERG) potassium channel (human, UniProt Q12809); test: primary screen, population patch clamp on CHO cells stably expressing hERG; higher = less effect of the substance
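Further: peak tail current of the secondary pulse compared with the same well before compound.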

Chain of human ether-à-go-go-related gene (hERG) potassium channel (Q12809 whole entry, looked up): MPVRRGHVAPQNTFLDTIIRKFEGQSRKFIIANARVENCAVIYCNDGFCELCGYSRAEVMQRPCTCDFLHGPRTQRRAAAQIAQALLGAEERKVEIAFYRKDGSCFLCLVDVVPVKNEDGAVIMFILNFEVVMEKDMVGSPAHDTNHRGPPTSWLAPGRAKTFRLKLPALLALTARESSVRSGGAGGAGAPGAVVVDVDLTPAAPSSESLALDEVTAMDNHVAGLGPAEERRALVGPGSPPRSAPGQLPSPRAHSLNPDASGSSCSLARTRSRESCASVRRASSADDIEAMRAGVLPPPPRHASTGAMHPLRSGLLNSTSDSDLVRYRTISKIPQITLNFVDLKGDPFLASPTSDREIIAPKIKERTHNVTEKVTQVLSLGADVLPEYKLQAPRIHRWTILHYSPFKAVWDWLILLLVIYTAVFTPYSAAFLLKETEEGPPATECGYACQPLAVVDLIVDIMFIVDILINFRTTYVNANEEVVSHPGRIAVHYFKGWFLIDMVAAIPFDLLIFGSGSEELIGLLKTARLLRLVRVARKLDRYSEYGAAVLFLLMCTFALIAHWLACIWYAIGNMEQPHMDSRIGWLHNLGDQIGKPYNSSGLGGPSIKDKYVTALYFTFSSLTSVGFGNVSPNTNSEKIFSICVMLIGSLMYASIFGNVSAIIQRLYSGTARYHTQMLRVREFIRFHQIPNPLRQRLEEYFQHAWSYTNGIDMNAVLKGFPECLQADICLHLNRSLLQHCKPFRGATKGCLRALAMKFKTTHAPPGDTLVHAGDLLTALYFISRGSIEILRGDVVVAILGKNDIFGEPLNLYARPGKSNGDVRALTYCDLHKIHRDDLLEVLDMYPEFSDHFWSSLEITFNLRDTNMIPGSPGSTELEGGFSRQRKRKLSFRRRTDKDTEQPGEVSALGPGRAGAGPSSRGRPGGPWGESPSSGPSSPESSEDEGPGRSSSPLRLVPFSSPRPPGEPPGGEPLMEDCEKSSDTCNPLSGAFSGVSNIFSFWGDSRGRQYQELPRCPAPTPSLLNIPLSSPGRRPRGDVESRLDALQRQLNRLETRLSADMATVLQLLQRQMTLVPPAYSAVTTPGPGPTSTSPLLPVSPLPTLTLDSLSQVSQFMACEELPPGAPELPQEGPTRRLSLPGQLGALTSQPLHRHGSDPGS

| SMILES | hERG current change (%, negative = inhibition) at 10uM |
| --- | --- |
| COc1ccc(N2CCN(C(=O)c3cc(C)on3)CC2)cc1 | 6.64% |
| COc1ccc(-n2c(SC(C)C(=O)N3CCOCC3)nc3ccccc3c2=O)cc1 (stereo not shown) | 6.84% |
| C/C(=N\NC(=O)C(NC(=O)c1ccccc1)C(C)C)c1ccccc1 (stereo not shown) | 21.2% |
| CCOC(=O)c1ccc(NC(=O)COc2ccccc2CNC2CCCC2)cc1.Cl | -78.1% |
| CCOC(=O)C1CCN(C/C=C/c2ccccc2[N+](=O)[O-])CC1 | -70.2% |
| O=S(=O)([O-])CCC[N+]1(CC#Cc2ccccc2)CCCCC1 | 33.8% |
| O=C(CCCCCN1C(=O)c2cccc3cccc(c23)C1=O)NCc1ccco1 | 13.2% |
| Cc1ccc(OCC(=O)N2CCN(Cc3ccc4c(c3)OCO4)CC2)cc1.O=C(O)C(=O)O | -15.7% |
| O=C(NCCCNC(=O)C(F)(F)C(F)F)C(F)(F)C(F)F | 6.91% |
| Cc1nnc2ccc(-c3cccc(NC(=O)c4ccc(Br)o4)c3)nn12 | -75.8% |
| CC(C)Oc1ccc(S(=O)(=O)N2CCOCC2)cc1NC(=O)CN1C(=O)NC2(CCCC2)C1=O | -17.8% |
| CC1CN(c2nc3c(c(=O)n(Cc4ccc(Cl)cc4)c(=O)n3C)n2C)CC(C)O1 (stereo not shown) | -31.2% |
| Cc1cc(NC(=O)c2cccc(Oc3ccccc3)c2)n[nH]1 | 1.16% |
| COc1ccc(CC(C)NCCc2ccc(OC)c(OC)c2)cc1 (stereo not shown) | -60.3% |
| C=CCN1CCN(C(c2ccccc2OC)c2nnnn2C(C)(C)C)CC1.Cl (stereo not shown) | -0.19% |
| Cc1[nH]n(-c2cccc(Cl)c2)c(=O)c1-c1ccccc1 | 17.1% |
| Fc1ccc(OCCOCCN2CCCC2)cc1 | -12.6% |
| CCCN1CCN(C(=O)c2ccc(Sc3ccc(C)cc3)c(NC(C)=O)c2)CC1 | -50.6% |
| O=C(O)CNC(=O)c1ccccc1NC(=O)c1ccco1 | 7.93% |
| Cc1cc(N2CCN(C)CC2)nc2ccc(NC(=O)c3ccc(Br)o3)cc12 | -77.4% |
| Cc1ccc(C(=O)N(C)Cc2ccccc2)cc1S(=O)(=O)N1CCOCC1 | -12.8% |
| O=C(NCCn1ccc2ccccc21)c1cccc([N+](=O)[O-])c1 | -16.9% |
| O=C(CN(Cc1ccccc1)C(=O)CNS(=O)(=O)c1ccccc1)NCc1ccco1 | -0.255% |
| Cc1cc(C)n(-c2nc(NCCCN(C)C)c3c4c(sc3n2)CCCC4)n1 | -65.2% |
| COc1ccc2c(=O)c(C(=O)O)c(-c3ccc4c(c3)OCO4)n(C)c2c1 | 17.2% |
| COc1ccc(C(CNC(=O)c2oc3c(Cl)cccc3c2C)N2CCCC2)cc1 (stereo not shown) | -50.9% |
| Cc1c(NC(=O)CN(c2ccc(F)cc2)S(=O)(=O)c2ccccc2)c(=O)n(-c2ccccc2)n1C | -0.664% |
| COc1ccc(OC)c(C(=O)c2coc3ccc(O)c(CN4CCOCC4)c23)c1 | -39.7% |

| SMILES | hERG current change (%, negative = inhibition) at 10uM |
| --- | --- |
| CCN(CC)C(=O)C1CCCN(C/C=C/c2ccccc2[N+](=O)[O-])C1 (stereo not shown) | -33% |
| CCn1cc(/C=C(\NC(=O)c2ccccc2Cl)C(=O)N2CCOCC2)c2ccccc21 | -2.35% |
| CCO.CCn1c(COc2ccc3c(c2)OCO3)nnc1SCC(=O)O | -0.394% |
| O=C(OCc1ccccc1Cl)c1cc([N+](=O)[O-])ccc1N1CCOCC1 | -23.1% |
| Cc1cccc(C)c1-n1c(C)cc(/C=N/NC(=O)c2ccncc2)c1C | -12% |
| CC(C)(CO)CN1CCC(n2nccc2NC(=O)C2CCCC2)CC1 | 11.4% |
| O=S1(=O)CCC(N=Nc2c(O)n(Cc3ccccc3)c3ccccc23)C1 (stereo not shown) | -25.1% |
| O=C(CSc1nnc(CN2CCOCC2)n1-c1ccccc1)Nc1ccc(Cl)cc1 | -32.5% |
| COc1ccc(CNC(=O)C(C)N2CCN(S(=O)(=O)c3ccccc3F)CC2)cc1 (stereo not shown) | -15.9% |
| CCN(Cc1ccccc1)C1CCN(Cc2ccc(SC)cc2)CC1.O=C(O)C(=O)O | -69.3% |
| Cc1ccc(C)c(Cn2c(CN(C)Cc3ccccc3)nc3c2c(=O)n(C)c(=O)n3C)c1 | -51.3% |
| CN(CC(=O)NCc1ccccn1)S(=O)(=O)c1ccc(Cl)cc1 | -12% |
| CC(=O)/C(N=Nc1nc2c([nH]1)c(=O)n(C)c(=O)n2C)=C(\C)O | 13.2% |
| COc1cc(/C=C2/C(=N)N3OC(C)=CC3=NC2=O)ccc1OC(=O)c1ccco1 | 29.8% |
| CCOc1ccccc1CN1CCN(C/C=C/c2ccc(OC)cc2)CC1CCO (stereo not shown) | -65% |
| COCCNc1ccc(-c2n[nH]c(=O)c3ccccc23)cc1[N+](=O)[O-] | 9.51% |
| CS(=O)(=O)Nc1cccc(C2=NN(C(=O)c3ccco3)C(c3ccco3)C2)c1 (stereo not shown) | -2.88% |
| O=C(NNc1ccccc1[N+](=O)[O-])Nc1cccc(Cl)c1 | 19.3% |
| CCOC(=O)c1ccc(NC(=O)N2CCN(c3cccc(OC)c3)CC2)cc1 | -16.5% |
| c1cnc2c(SCc3ccc(-c4nnco4)cc3)cccc2c1 | 1.45% |
| COc1ccc(/C=C/C=N/NC(=O)COc2ccc(OC)cc2)cc1 | 1.85% |
| COc1ccccc1C(=O)Nc1ccc2c(c1)CCCN2C(=O)c1ccccc1 | -39.8% |
| CCOC(=O)c1ccc([N+](=O)[O-])cc1NC(C)=O | 3.85% |
| COc1ccccc1Nc1nc(N)nc(CN2CCCCC2)n1 | -54.9% |
| CCc1ccc(-n2c(SCc3c(C)noc3C)nnc2-c2ccncc2)cc1 | -36.6% |
| COc1ccc(C(=S)N2CCN(C)CC2)cc1Br | -9.51% |
| Cc1ccc(CN2CC(C(=O)Nc3nnc(SCc4c(Cl)cccc4Cl)s3)CC2=O)cc1 (stereo not shown) | 14.1% |
